# In PubChem BioAssay (EPA / NIEHS):
# Results filed as inconclusive are left out. Activity calls are given as the source filed them. The calls were made as follows, unless noted: active = hit-call score of the fitted dose curve at least 0.9, where 1 is the maximum; inconclusive = response in the unintended direction; inactive = score below 0.9.
# Assays:
# THRB (gene 7068) = THRB (gene 7068) (UniProt P10828); test: TOX21_TRB_COA_Agonist_Followup_ratio: Tox21 Thyroid Hormone Receptor beta Agonism through Coactivator Recruitment Follow-Up Assay, Ratio (AID 2283963; active = hit-call score of the fitted dose curve at least 0.9, where 1 is the maximum; inactive = score below 0.9)
# In short: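 Cell-free TR-FRET coactivator recruitment: GST-tagged TRβ LBD (5.0 nM) with 0.10% BSA incubated with compound, then fluorescein-SRC-2 peptide (200 nM) and Tb-anti-GST antibody (2 nM) added. 520:495 nm ratio normalized to DMSO (0%) and T3 (100%).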
# [1] = biological target: Retinoic acid receptor RXR-alpha (Homo sapiens) (UniProt P19793); test: TOX21_TR_RXR_BLA_Agonist_Followup_ratio: Tox21 Thyroid Hormone Receptor beta Retinoid X Receptor alpha (RXRa) Agonism Beta-lactamase (BLA) Follow-Up Assay, Ratio (AID 2283968)
# In short: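 HEK293T RXRa-bla, qHTS; cpd 11-pt conc. in triplicate, 16 h 37C/5% CO2; CCF4-AM 2 h RT; ratio 460:530 nm; agonist direction vs DMSO; 9-cis retinoic acid as positive control.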
# [2] = TOX21_TR_RXR_BLA_Agonist_Followup_viability: Viability Assessment in the Tox21 Thyroid Hormone Receptor beta Retinoid X Receptor alpha (RXRa) Agonism Beta-lactamase (BLA) Follow-Up Assay (AID 2283970)
# In short: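 Cells: HEK293T RXRa-UAS-bla, 2,500/well; medium phenol red-free DMEM + 2% charcoal-stripped FBS; 16h, 37C/5% CO2; qHTS concentration series. Read: CellTiter-Glo luminescence (ATP); bidirectional fit, DMSO = baseline.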
# rat CYP3A1, gene 25642 = test: NVS_ADME_rCYP3A1: NovaScreen (NVS) CYP450-related Enzyme Activity (ADME) Assay for rat CYP3A1 (AID 2283126)
# In short: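 Cell-free recombinant CYP assay with fluorescent substrate, read 0.5 h after dosing. Screened at 10 uM in duplicate, hits at up to 20 uM in concentration-response; loss of signal versus acetonitrile baseline.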
# [3] = biological target: human Purinergic Receptor P2Y, P2RY1 (gene 5028) (UniProt P47900); test: NVS_GPCR_hPY2: NovaScreen (NVS) G Protein-Coupled Receptor Assay for human Purinergic Receptor P2Y (AID 2283281)
# In short: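 Cell-free radioligand binding using U937-derived protein, 1 h after dosing, filter-based scintillation counting. Screened in duplicate at 25 uM; actives rerun as concentration-response up to 50 uM; loss of signal versus DMSO.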
# [4] = biological target: human Matrix Metalloproteinase-2 (MMP2), MMP2 (gene 4313) (UniProt P08253); test: NVS_ENZ_hMMP2: NovaScreen (NVS) Enzymatic Assay for human Matrix Metalloproteinase-2 (MMP2) (AID 2283184)
# In short: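 Cell-free recombinant MMP2 activity with a fluorescent substrate, read 1 h after dosing. Primary screen in duplicate at 25 uM; actives then run in concentration series; loss of signal fitted versus DMSO.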
# [5] = ATG_M_06_XSP1: Attagene TRANS-FACTORIAL Multi-Species (XSP1) HepG2 Assay for M06 Transcription Factor (Internal Marker) (AID 2283790)
# In short: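 Transfected HepG2 multi-reporter system treated 24 h in the presence of 3 nM 6-alpha-fluorotestosterone. The M06 internal marker transcript was quantified by RT-PCR with capillary electrophoresis as a background control, and gain of signal was scored versus DMSO.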
# [6] = ATG_M_61_XSP1: Attagene TRANS-FACTORIAL Multi-Species (XSP1) HepG2 Assay for M61 Transcription Factor (Internal Marker) (AID 2283797)
# In short: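 HepG2 cells transiently transfected with multiplexed GAL4-driven reporter units, dosed 24 h with 3 nM 6-alpha-fluorotestosterone present. Reporter mRNA quantified by RT-PCR, 6-FAM labelling, HpaI digestion and capillary electrophoresis; internal-marker background control, gain of signal versus DMSO.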
# [7] = biological target: GAL4 Transcription Factor (Internal Marker), GAL4 (gene 855828) (UniProt P04386); test: ATG_GAL4_XSP2: Attagene TRANS-FACTORIAL Multi-Species (XSP2) HepG2 Assay for GAL4 Transcription Factor (Internal Marker) (AID 2283814);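 also: GAL4 reporter mRNA background control in MRTU transfected cells not a receptor target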
# In short: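 HepG2 cells transiently transfected with GAL4-UAS reporter units, stimulated with 3 nM 6-alpha-fluorotestosterone plus 1.5 nM norgestrel, dosed 24 h. Reporter mRNA by RT-PCR/capillary electrophoresis; gain-of-signal fit versus DMSO, background control.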
# [8] = biological target: chicken Estrogen Receptor (ERa), ESR1 (gene 396099) (UniProt P06212); test: ATG_chERa_XSP2: Attagene TRANS-FACTORIAL Multi-Species (XSP2) HepG2 Assay for chicken Estrogen Receptor (ERa) (AID 2283817);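 also: actives raise reporter signal above DMSO so AC50 reflects ER activation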
# In short: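 HepG2 cells transiently transfected with multiplexed GAL4-UAS reporter units expressing chimeric chicken ERa-Gal4; 24 h compound exposure. Reporter mRNA measured by RT-PCR with 6-FAM labelling, HpaI digestion and capillary electrophoresis; gain-of-signal fitted versus DMSO.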
# [9] = STM_H9_NormalizedViability: Cytotoxicity Assessment at 120 hours in the Stemina devTOX quickPredict H9 human embryonic stem cell (hESC)-based Assay (AID 2283784)
# In short: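 Pluripotent H9 cells dosed, fresh medium plus compound q24h → cell layer read by CellTiter-Fluor → RFU blank-corrected, normalized to DMSO 0.1% mean. Loss-of-signal fit, DMSO as baseline.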
# [10] = CCTE_Shafer_MEA_acute_AB: CCTE's Alamar Blue Assay for Cytotoxicity in the Neural Acute Assay, Shafer Lab (AID 2284069);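 also: active compounds lower the viability signal compared with DMSO wells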
# In short: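 Primary rat cortical neurons on MEA plates, exposed acutely after baseline recording on day 13 or 15 post-plating. Viability by CellTiter Blue resazurin reduction (1:6 reagent dilution), fluorescence 544/590 nm; loss of signal versus DMSO.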
# [11] = system: Thyroperoxidase (TPO), gene 445522; test: CCTE_Simmons_GUA_TPO: CCTE's Guaiacol Assay for Thyroperoxidase (TPO) Inhibition, Simmons Lab (AID 2283750)
# In short: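 Porcine thyroid microsomes (25 ug) in 200mM potassium phosphate, preincubated 30 s at 37C with compound (8 concentrations, 5 nM–87.5 uM) and 35mM guaiacol; 1mM H2O2 starts reaction. Absorbance change at 450nm over first 80 s; loss of signal versus DMSO, three replicates.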
# [12] = biological target: human CYP1A2, CYP1A2 (gene 1544) (UniProt P05177); test: NVS_ADME_hCYP1A2: NovaScreen (NVS) CYP450-related Enzyme Activity (ADME) Assay for human CYP1A2 (AID 2283102)
# In short: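 Recombinant human CYP1A2 from insect cells, cell-free, fluorogenic substrate; read 0.5 h after dosing with loss of fluorescence signal indicating inhibition. Primary screen in duplicate at 10 uM, acetonitrile as negative control.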
# [13] = biological target: human Aurora Kinase A - serine/threonine-protein Kinase 6 (AurA), AURKA (gene 6790) (UniProt O14965); test: NVS_ENZ_hAurA: NovaScreen (NVS) Enzymatic Assay for human Aurora Kinase A - serine/threonine-protein Kinase 6 (AurA) (AID 2283142)
# In short: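 Cell-free enzymatic assay with human Aurora A, 1 hour after dosing. Fluorescent substrate turnover detected after electrophoretic mobility shift separation of substrate and product. Screened at 25 uM, actives retested in concentration-response up to 50 uM.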
# [14] = biological target: human Ephrin type-A Receptor 2 (EphA2), EPHA2 (gene 1969) (UniProt P29317); test: NVS_ENZ_hEphA2: NovaScreen (NVS) Enzymatic Assay for human Ephrin type-A Receptor 2 (EphA2) (AID 2283155)
# In short: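 Cell-free recombinant EphA2 kinase with specific substrate, 1 h, fluorescence with electrophoretic mobility-shift separation of substrate and product. Primary screen at 25 uM in duplicate; hits retested in singleton concentration-response up to 50 uM, referenced to DMSO.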
# [15] = biological target: human c-Jun N-terminal Kinases (JNK2), MAPK9 (gene 5601) (UniProt P45984); test: NVS_ENZ_hJNK2: NovaScreen (NVS) Enzymatic Assay for human c-Jun N-terminal Kinases (JNK2) (AID 2283171)
# In short: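 Cell-free recombinant human JNK2 activity assay; fluorescent substrate and product separated by electrophoretic mobility shift, read 1 h after dosing. Primary duplicate screen at 25 uM; actives run in concentration-response up to 50 uM, relative to DMSO.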
# [16] = biological target: Mitogen-activated protein kinase 3 (Homo sapiens) (UniProt P27361); test: NVS_ENZ_hMAPK3: NovaScreen (NVS) Enzymatic Assay for human Mitogen-Activated Protein Kinase 3 (MAPK 3) (AID 2283177)
# In short: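 Cell-free enzymatic assay with recombinant protein and specific substrate; fluorescence and electrophoretic mobility shift read-out 1 h after dosing. Primary screen duplicate at 25 uM; actives then run in concentration-response up to 50 uM, loss of signal versus DMSO.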
# [17] = biological target: human MET Proto-Oncogene, Receptor Tyrosine Kinase (MET), MET (gene 4233) (UniProt P08581); test: NVS_ENZ_hMet: NovaScreen (NVS) Enzymatic Assay for human MET Proto-Oncogene, Receptor Tyrosine Kinase (MET) (AID 2283180)
# In short: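 Cell-free MET kinase assay using recombinant protein and fluorescent substrate, with mobility-shift separation; read 1 h after dosing. Primary duplicate at 25 uM; actives in singleton concentration-response to 50 uM maximum. Signal loss versus DMSO.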
# [18] = biological target: human Mitogen- and Stress-activated Protein Kinase-1 (Msk1), RPS6KA5 (gene 9252) (UniProt O75582); test: NVS_ENZ_hMsk1: NovaScreen (NVS) Enzymatic Assay for human Mitogen- and Stress-activated Protein Kinase-1 (Msk1) (AID 2283187)
# In short: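 Recombinant kinase with fluorescent substrate; product separated by electrophoretic mobility shift, read 1 h after dosing. Screened in duplicate at 25 uM; hits (e.g. ≥30% inhibition) tested in concentration–response up to 50 uM. DMSO baseline.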
# human MET Proto-Oncogene, Receptor Tyrosine Kinase (MET), MET (gene 4233), sequence (P08581 whole entry, looked up): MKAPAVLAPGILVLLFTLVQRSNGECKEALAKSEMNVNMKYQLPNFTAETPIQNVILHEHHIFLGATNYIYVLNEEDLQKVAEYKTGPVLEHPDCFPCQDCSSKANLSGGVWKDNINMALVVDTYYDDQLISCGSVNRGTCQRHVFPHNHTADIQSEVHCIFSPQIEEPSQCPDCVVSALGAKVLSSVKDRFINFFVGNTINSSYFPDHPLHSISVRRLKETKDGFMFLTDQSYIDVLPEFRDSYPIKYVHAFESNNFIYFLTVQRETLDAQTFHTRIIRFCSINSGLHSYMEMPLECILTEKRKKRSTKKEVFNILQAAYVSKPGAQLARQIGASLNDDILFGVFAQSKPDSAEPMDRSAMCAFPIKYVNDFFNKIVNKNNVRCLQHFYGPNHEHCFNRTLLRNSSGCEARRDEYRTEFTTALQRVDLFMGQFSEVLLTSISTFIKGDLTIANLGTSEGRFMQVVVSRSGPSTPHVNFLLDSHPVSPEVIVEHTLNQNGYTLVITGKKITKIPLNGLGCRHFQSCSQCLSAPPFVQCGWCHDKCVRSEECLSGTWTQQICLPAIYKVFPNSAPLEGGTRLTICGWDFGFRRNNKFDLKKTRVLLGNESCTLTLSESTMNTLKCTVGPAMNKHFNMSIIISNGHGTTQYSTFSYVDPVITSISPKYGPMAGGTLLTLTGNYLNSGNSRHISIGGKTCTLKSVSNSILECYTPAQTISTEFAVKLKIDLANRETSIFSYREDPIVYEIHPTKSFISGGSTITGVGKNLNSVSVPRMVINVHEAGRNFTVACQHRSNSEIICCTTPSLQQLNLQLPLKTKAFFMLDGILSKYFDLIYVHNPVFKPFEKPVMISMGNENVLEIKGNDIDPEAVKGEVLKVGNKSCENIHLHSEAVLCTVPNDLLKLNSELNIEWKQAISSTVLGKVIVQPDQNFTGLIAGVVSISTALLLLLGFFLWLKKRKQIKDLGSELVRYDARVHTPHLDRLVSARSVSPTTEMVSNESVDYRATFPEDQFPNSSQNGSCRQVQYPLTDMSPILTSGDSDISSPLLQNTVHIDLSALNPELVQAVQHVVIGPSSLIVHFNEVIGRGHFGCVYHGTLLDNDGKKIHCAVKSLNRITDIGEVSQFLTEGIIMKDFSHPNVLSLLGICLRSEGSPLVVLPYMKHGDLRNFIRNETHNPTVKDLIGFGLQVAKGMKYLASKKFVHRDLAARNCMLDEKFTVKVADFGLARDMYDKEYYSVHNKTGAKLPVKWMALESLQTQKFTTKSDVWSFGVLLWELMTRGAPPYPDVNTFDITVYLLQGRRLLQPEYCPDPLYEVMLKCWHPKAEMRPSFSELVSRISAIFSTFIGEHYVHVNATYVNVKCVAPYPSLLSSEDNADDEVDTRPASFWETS
# human Purinergic Receptor P2Y, P2RY1 (gene 5028), sequence (P47900 whole entry, looked up): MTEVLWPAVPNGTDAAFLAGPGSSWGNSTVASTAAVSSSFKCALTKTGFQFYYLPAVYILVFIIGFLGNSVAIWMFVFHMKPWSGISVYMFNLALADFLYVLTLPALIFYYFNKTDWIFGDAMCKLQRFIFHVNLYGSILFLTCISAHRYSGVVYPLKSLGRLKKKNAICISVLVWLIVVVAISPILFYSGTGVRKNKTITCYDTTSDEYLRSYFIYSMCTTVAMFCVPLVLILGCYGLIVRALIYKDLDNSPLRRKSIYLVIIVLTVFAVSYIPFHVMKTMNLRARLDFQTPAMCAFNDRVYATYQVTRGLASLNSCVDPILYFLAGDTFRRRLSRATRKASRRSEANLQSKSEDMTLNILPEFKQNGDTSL
# chicken Estrogen Receptor (ERa), ESR1 (gene 396099), sequence (P06212 whole entry, looked up, the tested form may be a part): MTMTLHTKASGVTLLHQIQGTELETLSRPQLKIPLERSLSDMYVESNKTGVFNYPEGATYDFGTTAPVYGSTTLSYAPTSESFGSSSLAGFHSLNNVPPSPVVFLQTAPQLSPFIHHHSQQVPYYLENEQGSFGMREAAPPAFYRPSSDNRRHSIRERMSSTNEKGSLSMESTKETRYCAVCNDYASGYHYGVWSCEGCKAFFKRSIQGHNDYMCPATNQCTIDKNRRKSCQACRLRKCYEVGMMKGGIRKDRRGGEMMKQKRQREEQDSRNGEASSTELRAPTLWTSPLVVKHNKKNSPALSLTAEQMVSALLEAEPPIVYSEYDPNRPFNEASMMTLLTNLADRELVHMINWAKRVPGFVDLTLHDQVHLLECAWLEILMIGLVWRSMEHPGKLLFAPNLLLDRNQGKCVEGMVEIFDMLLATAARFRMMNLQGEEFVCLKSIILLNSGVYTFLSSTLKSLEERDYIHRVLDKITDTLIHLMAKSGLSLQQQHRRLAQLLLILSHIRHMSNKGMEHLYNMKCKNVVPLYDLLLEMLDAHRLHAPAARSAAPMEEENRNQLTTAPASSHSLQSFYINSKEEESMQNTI
# human Aurora Kinase A - serine/threonine-protein Kinase 6 (AurA), AURKA (gene 6790), sequence (O14965 whole entry, looked up): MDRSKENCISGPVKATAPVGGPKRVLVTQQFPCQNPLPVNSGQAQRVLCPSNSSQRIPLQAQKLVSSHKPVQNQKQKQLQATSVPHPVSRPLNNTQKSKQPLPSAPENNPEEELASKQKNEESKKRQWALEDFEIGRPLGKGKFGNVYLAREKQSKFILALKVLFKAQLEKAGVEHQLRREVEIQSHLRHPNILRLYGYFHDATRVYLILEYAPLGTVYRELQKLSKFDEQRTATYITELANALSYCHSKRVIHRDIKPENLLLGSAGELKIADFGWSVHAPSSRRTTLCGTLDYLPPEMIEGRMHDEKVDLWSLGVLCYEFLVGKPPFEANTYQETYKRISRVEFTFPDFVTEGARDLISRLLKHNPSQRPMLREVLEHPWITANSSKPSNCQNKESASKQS
# THRB (gene 7068), sequence (P10828 whole entry, looked up, the tested form may be a part): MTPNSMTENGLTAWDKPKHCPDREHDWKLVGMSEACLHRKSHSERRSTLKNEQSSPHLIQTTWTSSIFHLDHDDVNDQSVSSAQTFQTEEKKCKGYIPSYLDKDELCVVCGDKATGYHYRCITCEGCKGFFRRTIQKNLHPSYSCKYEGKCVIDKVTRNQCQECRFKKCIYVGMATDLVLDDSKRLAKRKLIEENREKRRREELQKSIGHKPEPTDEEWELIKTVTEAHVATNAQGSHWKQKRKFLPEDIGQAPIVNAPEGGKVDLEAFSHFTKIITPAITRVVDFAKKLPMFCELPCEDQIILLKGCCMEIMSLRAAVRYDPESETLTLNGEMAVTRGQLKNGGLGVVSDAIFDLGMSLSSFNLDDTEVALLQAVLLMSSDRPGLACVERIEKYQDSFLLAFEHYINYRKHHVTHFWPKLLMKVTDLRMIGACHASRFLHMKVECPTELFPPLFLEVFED
# Retinoic acid receptor RXR-alpha (Homo sapiens), sequence (P19793 whole entry, looked up): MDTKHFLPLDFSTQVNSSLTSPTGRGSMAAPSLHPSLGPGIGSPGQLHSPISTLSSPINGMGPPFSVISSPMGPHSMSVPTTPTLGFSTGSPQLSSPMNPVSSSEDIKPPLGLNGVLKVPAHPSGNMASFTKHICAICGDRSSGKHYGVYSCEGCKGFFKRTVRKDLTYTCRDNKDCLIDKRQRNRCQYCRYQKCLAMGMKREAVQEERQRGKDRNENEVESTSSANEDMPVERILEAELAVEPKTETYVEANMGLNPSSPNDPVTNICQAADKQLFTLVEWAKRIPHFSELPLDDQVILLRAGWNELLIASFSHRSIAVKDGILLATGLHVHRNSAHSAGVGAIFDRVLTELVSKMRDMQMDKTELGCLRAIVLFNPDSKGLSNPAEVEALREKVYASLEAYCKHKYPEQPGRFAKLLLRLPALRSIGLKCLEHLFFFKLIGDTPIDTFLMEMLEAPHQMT
# GAL4 Transcription Factor (Internal Marker), GAL4 (gene 855828), sequence (P04386 whole entry, looked up, the tested form may be a part): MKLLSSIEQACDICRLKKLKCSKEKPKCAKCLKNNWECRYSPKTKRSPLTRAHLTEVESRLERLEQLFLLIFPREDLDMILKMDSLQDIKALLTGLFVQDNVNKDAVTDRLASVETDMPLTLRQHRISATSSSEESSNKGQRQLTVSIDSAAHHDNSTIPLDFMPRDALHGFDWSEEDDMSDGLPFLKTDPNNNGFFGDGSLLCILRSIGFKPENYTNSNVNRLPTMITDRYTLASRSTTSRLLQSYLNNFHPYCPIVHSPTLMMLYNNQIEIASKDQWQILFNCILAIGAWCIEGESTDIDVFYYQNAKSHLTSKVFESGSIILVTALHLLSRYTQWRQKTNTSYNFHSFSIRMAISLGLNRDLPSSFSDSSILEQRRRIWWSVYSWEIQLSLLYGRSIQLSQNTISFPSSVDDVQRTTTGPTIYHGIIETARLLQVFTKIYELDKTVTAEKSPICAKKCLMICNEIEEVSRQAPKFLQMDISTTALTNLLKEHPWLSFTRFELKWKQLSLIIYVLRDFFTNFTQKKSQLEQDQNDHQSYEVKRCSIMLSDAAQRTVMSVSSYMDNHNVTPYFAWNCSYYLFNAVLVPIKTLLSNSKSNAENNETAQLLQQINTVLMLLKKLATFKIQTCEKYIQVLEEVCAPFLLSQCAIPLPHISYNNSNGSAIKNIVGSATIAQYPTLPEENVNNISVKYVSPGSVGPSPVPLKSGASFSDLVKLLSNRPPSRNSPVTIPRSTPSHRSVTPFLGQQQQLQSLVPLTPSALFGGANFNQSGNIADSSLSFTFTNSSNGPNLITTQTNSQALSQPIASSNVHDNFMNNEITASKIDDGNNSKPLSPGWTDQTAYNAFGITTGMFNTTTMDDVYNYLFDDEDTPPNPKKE
# human c-Jun N-terminal Kinases (JNK2), MAPK9 (gene 5601), sequence (P45984 whole entry, looked up): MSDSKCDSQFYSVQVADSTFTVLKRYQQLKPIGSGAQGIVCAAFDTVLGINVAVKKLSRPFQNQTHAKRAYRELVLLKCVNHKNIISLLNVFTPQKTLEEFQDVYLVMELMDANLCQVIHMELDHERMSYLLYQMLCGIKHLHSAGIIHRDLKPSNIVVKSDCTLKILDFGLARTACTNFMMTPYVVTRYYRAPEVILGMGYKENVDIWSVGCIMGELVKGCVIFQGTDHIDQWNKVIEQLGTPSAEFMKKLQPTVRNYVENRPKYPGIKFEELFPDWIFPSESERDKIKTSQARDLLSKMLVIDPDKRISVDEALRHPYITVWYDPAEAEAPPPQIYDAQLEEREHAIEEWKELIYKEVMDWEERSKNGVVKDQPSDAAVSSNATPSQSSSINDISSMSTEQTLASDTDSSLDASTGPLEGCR
compound,measurement,setting,value
CC(C)CCCCCCCOC(=O)c1ccccc1C(=O)OCCCCCCCC(C)C,outcome,THRB (gene 7068),inactive
same,outcome,[1],inactive
same,outcome,[2],inactive
CCOC(=O)NC(=S)Nc1ccccc1NC(=S)NC(=O)OCC,AC50,"rat CYP3A1, gene 25642",1.53 µM (active)
same,outcome,[3],inactive
Cc1cc(C)c(C2=C(OC(=O)CC(C)(C)C)C3(CCCC3)OC2=O)c(C)c1,outcome,[4],inactive
CC(=O)c1cc2c(cc1C)C(C)(C)C(C)CC2(C)C (stereo not given),outcome,[5],inactive
same,outcome,[6],inactive
same,outcome,[7],inactive
same,outcome,[8],inactive
O=c1c2ccccc2c(=O)c2c1cc(Cl)c1[nH]c3c([nH]c12)c(Cl)cc1c(=O)c2ccccc2c(=O)c13,outcome,[9],inactive
same,outcome,[10],inactive
Nc1ccccc1,AC50,[11],9.69 µM (active)
N#CCCCCC#N,outcome,[12],inactive
same,outcome,[13],inactive
same,outcome,[14],inactive
same,outcome,[15],inactive
same,outcome,[16],inactive
same,outcome,[17],inactive
same,outcome,[18],inactive
